From PubChem
TDP1 cell CPT: qHTS for Inhibitors of human tyrosyl-DNA phosphodiesterase 1 (TDP1): qHTS in cells in presence of CPT | 420,000 tested, 12% active | AID 686979, 2013 | chicken DT40 Tdp1-/-;hTDP1 cells + 20 nM CPT, ATP luminescence, 48 h | Potency, µM (top dose mostly 46.2 µM), without a hit: top-dose activity change, negative = growth inhibition, hits mostly inhibitors; further: potency means the concentration at half of the fitted maximal effect; on the % scale 0 is the no-effect control and ±100 the full control effect; nearly all actives have a fitted effect of over 55% in size
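Chicken DT40 Tdp1-/- cells stably complemented with human TDP1 were seeded at 400 cells/well in medium containing 20 nM camptothecin, exposed to pin-transferred compounds, and grown at 37 °C for at least 48 hr. Viability was read as ATP luminescence.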
BCR signal inh: qHTS Assay to Find Inhibitors of Chronic Active B-Cell Receptor Signaling; Potency, µM (series often up to 46.1 µM), inactives show at the top dose activity change, negative = inhibition, usual class: inhibitors; ABC-DLBCL IkBa-CBG/CBR reporter, luminescence ratio, 4 h; 340,000 tested, 0.05% active; active means well fitted inhibition curve with a large enough effect in the signal ratio, with a control signal flat, not every such curve was filed as active; inconclusive means small, poorly fitted or top-dose-only effect, or effect the other way, or a change in a side signal; the % refers to the signal ratio;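 further: potency means the concentration at half of the fitted maximal effect; plate controls were basal doxycycline-induced cells for no effect and cells given 10 µM MG132 for full effect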
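TMD8 ABC-DLBCL cells carrying doxycycline-inducible green luciferase fused to IkappaBalpha plus unfused red luciferase were exposed to compounds (up to 46 uM) for 4 hrs at 37C. Activity came from the overlap-corrected green/red luminescence ratio.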
IL1B secr inh: qHTS for Inhibitors of Inflammasome Signaling: IL-1-beta AlphaLISA Primary Screen; THP-1 LPS/ATP IL-1B secretion, AlphaLISA, 16 h; stronger effect = lower value; activity change, % at 57.5 µM; 360,000 tested, 4.7% active; in the data active means activity change below about -50%; inconclusive means mostly about -30% to -49%; further: on the % scale 0 is the no-effect control and ±100 the full control effect
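THP-1 cells pretreated 1 hr with compounds (up to 57.5 uM final), then stimulated with LPS (250 ng/mL final) plus ATP (1.25 mM final); secreted IL-1B measured by AlphaLISA after 16 hr, decreased signal indicating inhibition.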
TDP1 cell noCPT: qHTS for Inhibitors of human tyrosyl-DNA phosphodiesterase 1 (TDP1): qHTS in cells in absence of CPT; DT40 Tdp1-/- hTDP1 cells, no CPT, ATP luminescence, 48 h; Potency, µM (series often up to 46.2 µM), for inactives: at the top dose activity change, negative = growth inhibition, usual class: inhibitors; 420,000 tested, 15% active; further: potency means the concentration at half of the fitted maximal effect; on the % scale 0 is the no-effect control and ±100 the full control effect; nearly all actives have a fitted effect of over 55% in size
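Growth kinetics read by CellTiter-Glo luminescence after ≥48 hr at 37 °C. Cells: DT40 Tdp1-/- stably carrying human TDP1, 400 per well, compound exposure in the absence of CPT (DMSO vehicle).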
SW480 rerep: A quantitative high throughput screen for small molecules that induce DNA re-replication in SW480 colon adenocarcinoma cells | SW480 DNA re-replication, Hoechst DNA content imaging, 48 h | Potency, µM (series often up to 46.1 µM), for the others: at the highest dose re-replication activation, actives largely listed as activators | 340,000 tested, 1.8% active | AID 624297, 2012; further: potency means the concentration at half of the fitted maximal effect; % of control where 0% means no effect; nearly all actives have a fitted effect of over 55% in size
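Readout is total intensity of Hoechst-stained nuclei, excited at 405 nm and collected at 500-530 nm. Compound treatment lasted 48 hr at 37 C in 5% CO2 before staining.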
MCF10A rerep: A quantitative high throughput screen for small molecules that induce DNA re-replication in MCF 10a normal breast cells; 350,000 tested, 2.9% active; MCF 10A DNA re-replication, Hoechst nuclear intensity, 48 h; Potency, µM (highest dose often 46.1 µM), inactives show at the top dose activity, positive = re-replication, hits mostly activators; further: potency means the concentration at half of the fitted maximal effect; % of control where 0% means no effect; nearly all actives have a fitted effect of over 50% in size
Numbers without * were called inactive; [ ] = dose if it differs, or a comment. A selection: hits, their analogues and other compounds. The true share with any hit is near 19%. Unless noted, the call rests on the fitted dose curve; in most records, active means well fitted curve in the direction sought with a large enough effect; inconclusive means small, poorly fitted or top-dose-only effect, or another doubt; inactive means no such curve, though single readings can be large; an effect the other way counts as inactive or inconclusive.

What do the screens show for `O=C(COc1ccccc1-c1ccccc1)NN=C1CCCC1`?
TDP1 cell CPT: -6.0%; BCR signal inh: inconclusive; IL1B secr inh: 57.3; TDP1 cell noCPT: inconclusive; SW480 rerep: inconclusive; MCF10A rerep: inconclusive

What do the screens show for `Cc1ccc(NC(=O)COc2ccc(N(C)C(=O)C(C)(C)C)cc2)cc1S(=O)(=O)N1CCCCC1`?
TDP1 cell CPT: 8.2µM*; BCR signal inh: inconclusive; IL1B secr inh: -7.2; TDP1 cell noCPT: 2.31µM*; SW480 rerep: 6.9%; MCF10A rerep: -1.6%

Results for O=C(CCNC(=O)c1ccc(Br)cc1)Nc1ccc(S(=O)(=O)Nc2ncccn2)cc1 ?
TDP1 cell CPT: -1.5%; BCR signal inh: 7.2%; IL1B secr inh: 7.5; TDP1 cell noCPT: -3.1%; SW480 rerep: -0.6%; MCF10A rerep: 2.1%

What do the screens show for `COc1cc(OC)nc(C(NC(=O)C2CCN(Cc3ccc(Oc4ccccc4)cc3)CC2)c2ccc(F)cc2)n1` (configuration not stated)?
TDP1 cell CPT: 25.9µM*; IL1B secr inh: -17.5; TDP1 cell noCPT: inconclusive

How did O=C(CNc1cccc([N+](=O)[O-])c1)N/N=C/c1ccc([N+](=O)[O-])o1 do in these assays?
TDP1 cell CPT: 2.91µM*; BCR signal inh: 5.1%; IL1B secr inh: -66.6*; TDP1 cell noCPT: 2.59µM*; SW480 rerep: inconclusive; MCF10A rerep: inconclusive

Results for Cc1ccn2c(=O)cc(COc3cccc(NC(=O)Nc4cccc(Cl)c4C)c3)nc2c1 ?
TDP1 cell CPT: inconclusive; TDP1 cell noCPT: 23.1µM*

Results for Cc1ccc(-c2nc3ccc(C)cn3c2Cc2cccc(Cl)c2)cc1 ?
TDP1 cell CPT: inconclusive; IL1B secr inh: -1.4; TDP1 cell noCPT: inconclusive

How did CCOC(=O)C1=C(C)NC2=C(C(=O)c3ccccc32)C1c1cccc2ccccc12 (configuration not stated) do in these assays?
TDP1 cell CPT: inconclusive; BCR signal inh: 1.0%; IL1B secr inh: -12.0; TDP1 cell noCPT: 11.6µM*; SW480 rerep: inconclusive; MCF10A rerep: 15.5%

What do the screens show for `CC1(C(=O)NCc2cccc3ccccc23)CCN1Cc1cccc2c1OCO2` (configuration not stated)?
TDP1 cell CPT: 23.1µM*; IL1B secr inh: inconclusive; TDP1 cell noCPT: 14.6µM*

How did Cc1ccc(NC(=O)CSCC(=O)N2CCN(Cc3ccc4c(c3)OCO4)CC2)cc1 do in these assays?
TDP1 cell CPT: -12.9%; BCR signal inh: 3.6%; IL1B secr inh: -11.7; TDP1 cell noCPT: -1.0%; SW480 rerep: 2.9%; MCF10A rerep: 0.4%

Results for Cc1ccsc1CN(C)Cc1nc(C2CC2)no1 ?
TDP1 cell CPT: 29.9%; BCR signal inh: 3.7%; IL1B secr inh: 19.0; TDP1 cell noCPT: 0.9%; SW480 rerep: -0.5%; MCF10A rerep: 2.0%

What do the screens show for `Cc1ccc2[nH]cc(S(=O)(=O)c3ccc(F)cc3)c(=O)c2c1`?
TDP1 cell CPT: inconclusive; BCR signal inh: inconclusive; IL1B secr inh: -5.6; TDP1 cell noCPT: 9.2µM*; SW480 rerep: -2.6%; MCF10A rerep: 17.2%

Results for CCOc1ccc(/C=C/c2ccnc3ccccc23)cc1OCC ?
TDP1 cell CPT: 10µM*; TDP1 cell noCPT: 11.2µM*

Results for Cc1nc(Cc2nnc(SCC(=O)Nc3c(C)cccc3C)o2)cs1 ?
TDP1 cell CPT: -3.5%; BCR signal inh: 1.6%; IL1B secr inh: 3.0; TDP1 cell noCPT: -23.0%; SW480 rerep: inconclusive; MCF10A rerep: 6.8%

What do the screens show for `COc1ccc(Nc2nnc(-c3ccc(O)cc3)c3ccccc23)cc1C(N)=O`?
TDP1 cell CPT: inconclusive; BCR signal inh: inconclusive; IL1B secr inh: 8.1; TDP1 cell noCPT: inconclusive; SW480 rerep: -3.6%; MCF10A rerep: inconclusive

How did CCOC(=O)NN=C1CN(S(=O)(=O)c2ccc(C)cc2)C1 do in these assays?
TDP1 cell CPT: -2.2%; BCR signal inh: -6.5%; IL1B secr inh: 11.3; TDP1 cell noCPT: -3.2%; SW480 rerep: -0.8%; MCF10A rerep: -1.7%

What do the screens show for `Cc1c(Cl)c(C(F)F)nn1CC(=O)NC1C(=O)N2C(C(=O)O)=C(CSc3nnnn3C)CSC12` (configuration not stated)?
TDP1 cell CPT: -11.8%; BCR signal inh: 0.3%; IL1B secr inh: 25.5; TDP1 cell noCPT: -3.4%; SW480 rerep: -17.0%; MCF10A rerep: -4.0%

How did CC1=NN(c2ccccc2)C(=O)C1N=Nc1cccc(O)c1 (configuration not stated) do in these assays?
TDP1 cell CPT: 16.4µM*; BCR signal inh: -16.2%; IL1B secr inh: 42.3; TDP1 cell noCPT: 16.4µM*; SW480 rerep: -0.8%; MCF10A rerep: inconclusive

How did O=C(Nc1cc(S(=O)(=O)N2CCCCC2)ccc1Oc1ccccc1)C1=COCCO1 do in these assays?
TDP1 cell CPT: inconclusive; BCR signal inh: -1.9%; IL1B secr inh: -8.3; TDP1 cell noCPT: inconclusive; SW480 rerep: 5.7%; MCF10A rerep: -16.2%

What do the screens show for `FC(F)Oc1ccc(-n2cc(-c3ccccc3)[n+]3c2CCCCC3)cc1`?
TDP1 cell CPT: 5.17µM*; BCR signal inh: 11.3%; IL1B secr inh: -22.7; TDP1 cell noCPT: 5.8µM*; SW480 rerep: -10.8%; MCF10A rerep: -2.2%

How did CCOc1ccc(S(=O)(=O)Nc2cc3c(C(=O)OCc4ccccc4)c(C)oc3c3ccccc23)cc1 do in these assays?
TDP1 cell CPT: 11.6µM*; TDP1 cell noCPT: 29.1µM*

How did CCOC(=O)C1CCCCN1Cc1nc(N2CCN(C(C)=O)CC2)c2ccccc2n1 (configuration not stated) do in these assays?
TDP1 cell CPT: -5.5%[9.04 µM]; TDP1 cell noCPT: -28.3%

How did COc1ccc(/C=C/c2nnc(NC(=O)CSc3ccc(C)cc3)s2)cc1 do in these assays?
TDP1 cell CPT: inconclusive; BCR signal inh: inconclusive; IL1B secr inh: -9.9; TDP1 cell noCPT: inconclusive; SW480 rerep: inconclusive; MCF10A rerep: 8.2µM*

Results for O=C(C=Cc1cccnc1)c1ccccc1 ?
TDP1 cell CPT: 5.8µM*; IL1B secr inh: -105.8*; TDP1 cell noCPT: 5.8µM*; SW480 rerep: 12.2%; MCF10A rerep: inconclusive
